# Assay outcomes: PubChem BioAssay, several laboratories
# Shown are actives, neighbours in structure and some others; about 3.5% of the full set was active somewhere.
# Anthrax LF inh2: anthrax lethal factor protease inhibition | multiplex microsphere protease cleavage assay, LF | inhibition, % at 10 µM | 360,000 compounds, 0.12% hits | AID 588501
# Bead autofluor: counter-screen for toxin protease inhibitors: compound fluorescence; compound autofluorescence counterscreen, microsphere flow cytometry; hits give high values; fluorescence intensity (concentration not given with the values); 360,000 compounds, 3.1% hits; AID 624483; in the data active means fluorescence intensity above about 16000; inconclusive means no clear call, values can overlap the other calls
# BoNT A protease: BoNT A light chain protease inhibition; inhibition, % at 10 µM; multiplex microsphere protease substrate cleavage, flow cytometry; 360,000 compounds, 0.17% hits
# BJeLR viability: kills HRASV12-expressing BJeLR cells; BJeLR (HRASV12) viability, CellTiter-Glo ATP luminescence, 48 h; inhibition, % (no concentration beside the values); 300,000 compounds, 0.17% hits; in the data active means inhibition above about 50%; inconclusive means no clear call, values can overlap the other calls
# BoNT F protease: inhibitors of Botulinum neurotoxin F light chain protease; inhibition, % at 10 µM; 360,000 compounds, 0.22% hits; AID 588497; Multiplex microsphere protease cleavage assay, flow cytometry; in the data active means inhibition above about 35%, passing the limit was not always enough; inconclusive means no clear call, values can overlap the other calls
# Hits are given with their value; . = inactive; ? = inconclusive; / = no result shown. Unless noted, no stated cut-off is given here; in the data, active means inhibition above about 30%; inconclusive means no clear call, values can overlap the other calls; inactive means below that.
SMILES,Anthrax LF inh2,Bead autofluor,BoNT A protease,BJeLR viability,BoNT F protease
Cc1cccnc1NC(=O)C12CCC(C)(C(=O)O1)C2(C)C (stereo not drawn),.,22033,.,.,.
CCCCc1nc2ccccc2c(=O)n1-c1ccc(Cl)cc1[N+](=O)[O-],.,22486,?,.,.
COc1cccc(NC(=O)c2ccc3snnc3c2)c1,.,.,.,.,.
CCC(C)[C@H](NC(=O)NC1CCN(Cc2ccccc2)CC1)C(=O)OC (stereo partly drawn),.,22325,.,.,.
CSc1ccccc1-n1nnnc1SCC(=O)NCc1cccs1,.,.,.,.,?
COc1ccc2nc(SCC(=O)Nc3ccccc3C)[nH]c2c1,.,20993,.,.,.
COc1ccc(C(O)c2nc(-c3ccc(F)c(Cl)c3)cs2)cc1 (stereo not drawn),.,.,.,/,.
CC(=O)N1CCCc2cc(S(=O)(=O)NC(C(=O)NC(C)c3ccccc3)C(C)C)ccc21 (stereo not drawn),.,16474,.,.,.
Cc1ccc(S(=O)(=O)N2CCCC2C(=O)N(C)Cc2cccs2)cc1 (stereo not drawn),.,19722,?,.,.
COc1cc(OC)cc(C(=O)NC(=S)Nc2ccc(Cl)c(C(=O)O)c2)c1,.,24431,.,.,.
CN(C)c1ccc(/C=C/c2nc3ccccc3c(=O)n2CCO)cc1,.,.,.,.,?
N#Cc1c(-c2ccccc2)ccnc1N1CCOCC1,.,.,.,.,.
CC12CCC(C(=O)NCc3ccccn3)(OC1=O)C2(C)C (stereo not drawn),.,.,.,.,.
Cc1cccc(C(=O)NNC(=O)c2ccccc2Br)c1,.,.,.,.,45
COc1ccc(-n2c(SCC(=O)NC3CCCCC3)nc3ccsc3c2=O)cc1,.,21037,?,.,.
O=C(O)CCC(=O)OCC1CCCCC1,.,19321,?,.,.
CC(NC(=O)C1CCN(S(=O)(=O)c2ccc(Br)s2)CC1)c1ccccc1 (stereo not drawn),.,.,.,.,.
COC(=O)c1ccc2nc(-c3ccc(C)cc3)c(Cc3cccc(Cl)c3)n2c1,.,.,.,/,.
NC(=O)c1cn(C2OC(CO)C(O)C2O)c2ncnc(N)c12 (stereo not drawn),.,.,.,91,.
CCOC(=O)c1[nH]c(C)c(C(=O)NCc2ccccn2)c1C,.,21338,.,.,.
CCOC(=O)CCC(NC(=O)c1ccc(Nc2nc3ccccc3nc2C(=O)OCC)cc1)C(=O)OCC (stereo not drawn),.,.,.,/,.
C=CCn1cc(C(=O)N2CCN(C)CC2)c(=O)c2cc(S(=O)(=O)N(CC)CC)ccc21,.,.,.,.,.
O=C(O)CCc1ccc(-c2ccc(Cl)cc2)o1,.,.,.,.,.
CCOC(=O)c1c2c(n(C)c1C)C(=O)C(=O)c1ccc(Br)cc1-2,.,.,.,55.4,.
Cc1cccc(-c2noc(CCC(=O)NCC3CCCO3)n2)c1 (stereo not drawn),.,23287,.,.,.
SMILES,Anthrax LF inh2,Bead autofluor,BoNT A protease,BJeLR viability,BoNT F protease
CCCNC(=O)C1(C)CCCN(C(=O)c2cccc(C(F)(F)F)c2)C1 (stereo not drawn),.,.,.,/,.
COc1cc(C(=O)Nc2nnc(-c3sccc3C)s2)cc(OC)c1OC,.,.,.,.,.
CCOc1cc(S(=O)(=O)NC2CCCCC2)ccc1F,.,22695,.,.,.
Cc1ccc2nc(C3CCCCC3)c(Cc3ccccc3)n2c1,.,.,.,/,.
O=C(CCCCCCCCCCC(=O)NCc1cccnc1)NCc1cccnc1,.,.,.,74,?
COc1ccc(-c2c(C)oc3ccc(C)cc23)cc1,.,23892,.,.,.
O=C(N/N=C/c1c(O)ccc2ccccc12)c1ccc(CO)nc1,.,.,.,.,40.0
CC1=C(C(=O)N2CCOCC2)CC(CC(=O)NCCc2ccccn2)C(=O)N1Cc1ccccc1 (stereo not drawn),.,.,.,/,.
CCOC(=O)[C@]12CCCC=C1N(Cc1ccc3c(c1)OCO3)C(=O)[C@H](CC(=O)NCCC(C)C)C2,.,.,.,/,.
COC(=O)C1=C(C)N(Cc2ccccc2)C(=NCc2cccc(C(F)(F)F)c2)N[C@H]1c1cccc(C(F)(F)F)c1,.,.,.,/,.
Cc1ccc(NS(=O)(=O)c2ccc(OCC(=O)NCc3cccnc3)cc2)cc1,.,.,.,.,.
COCCN1C(=O)c2ccccc2C1c1nnnn1Cc1ccccc1 (stereo not drawn),.,.,.,/,.
CCOC(=O)C1CCN(CC(O)COc2ccc(C(=O)CC)cc2)CC1 (stereo not drawn),.,22284,.,.,.
CCn1c(CCn2ccnc2C)n[nH]c1=S,.,18972,?,.,.
